Consider 16 molecules from PMC12136788.

Changes are numbered by the printed parent chain. Over roughly 24,000 sequences, “enrichment r” has its median near 0.99; the highest 2% begin near 3.7. For the sample, the highest values were picked, then their nearest neighbours and some sequences at random.

T1: UNK ZnF1-3 (human, UniProt Q9C0B0 31-174)
T1 sequence: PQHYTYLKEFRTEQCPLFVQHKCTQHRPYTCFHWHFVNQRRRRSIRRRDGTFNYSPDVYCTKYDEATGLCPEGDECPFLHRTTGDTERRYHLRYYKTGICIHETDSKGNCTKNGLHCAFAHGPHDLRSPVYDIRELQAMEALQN

B1: chrX:98862621:98862622:+_ENSMUSG00000034160_ENSMUST00000044475|mus_hu|mus_mus_mus_hu_False|18_68 (ssRNA)
RNA: GGGAGUUCUACAGUCCGACGAUCCUGCAUCUCCUUUAGAGUGUUUCCCAUAUUAGAGUAGGCAUCAGCAAAUGUAGGACUGAUUCGAAUAGCCUCCUUAUAAUGCAUCAGAGCUUCCUGCAGCUUGCCCUGCUGCUGCAGUACCAACAGAGGAUUGAGCAUCA
B2: chr4:43703020:43703021:+_ENSMUSG00000078716_ENSMUST00000107866|mus_mus|FALSE|FALSE (ssRNA)
RNA: GGGAGUUCUACAGUCCGACGAUCCACACUGCCAGCAAUGAGCAUGUGCCAAAUGCUGUGAAUGUAGAAGUAGUUGUCCCGAGUCUCCACGAAAGCAUACAGUAGAACGGCACUGCCAGCAAUCAGGCUGCCGGGACACAGGUACAACAGAGGAUUGAGCAUCA
B3: chr2:130910683:130910684:-_ENSG00000136699_ENST00000351288|hu_hu|motif|central (ssRNA)
RNA: GGGAGUUCUACAGUCCGACGAUCGGAACACAGAGCCGCCAUCUGUCCUGCAAAUCUGUGGUUGAUGGCAGACGACAGCCGGAAGAGUGUGCGGACCAAGCUGGCGAUCUCAUAGCUCCGGAUGGGCUGCAGCUCCGGGUCCCCCAACAGAGGAUUGAGCAUCA
B4: chr17:56552419:56552420:-_ENSMUSG00000013236_ENSMUST00000086828|mus_mus|mus_mus_mus_hu_False|8_18 (ssRNA)
RNA: GGGAGUUCUACAGUCCGACGAUCAAAAAAUACACUAUUUAAAAAAAAUGAAAUGUCACGGGAUACAGUUACACUGAGAGUUUUAAAAGAAAGCUGGAUUCUGGUCCCAGCCCAGUGGCAGGCAGGGGAGUGCGGAAGAGGAGCCAACAGAGGAUUGAGCAUCA
B5: chr17:56552419:56552420:-_ENSMUSG00000013236_ENSMUST00000086828|mus_mus|mus_mus_mus_hu_False|18_48 (ssRNA)
RNA: GGGAGUUCUACAGUCCGACGAUCAAAAAAUACACUAUUUAAAAAAAAUGAAAUGUCACGGGAUACAGUUACACUGAGAGUUUUAAAAAAAAAUAAGAUUCUGGUCCCAGCCCAGUGGCAGGCAGGGGCAGAGCGGGGAGGAGCCAACAGAGGAUUGAGCAUCA
B6: chr17:56552419:56552420:-_ENSMUSG00000013236_ENSMUST00000086828|mus_mus|mus_mus_mus_hu_False|18_18 (ssRNA)
RNA: B5 RNA with A88G, A92G, U93C, A94U, A95G
B7: chr17:56552419:56552420:-_ENSMUSG00000013236_ENSMUST00000086828|mus_mus|mus_mus_mus_hu_False|18_58 (ssRNA)
RNA: B5 RNA with G77C, G79C, U81A, A88G, A92G, U93C, A94U, A95G
B8: chr17:56552419:56552420:-_ENSMUSG00000013236_ENSMUST00000086828|mus_mus|mus_mus_mus_hu_False|1_18 (ssRNA)
RNA: B5 RNA with A88G, A92G, U93C, A94U, A95G, A138C, G139A, C143G
B9: chr17:56552419:56552420:-_ENSMUSG00000013236_ENSMUST00000086828|mus_mus|mus_mus_mus_hu_False|18_98 (ssRNA)
RNA: B5 RNA with U38A, U39A, A88G, A92G, U93C, A94U, A95G
B10: chr5:145543945:145543946:-_ENSG00000133706_ENST00000545646|hu_hu|hu_hu_hu_mus_True|38_98 (ssRNA)
RNA: GGGAGUUCUACAGUCCGACGAUCCUGAACGGCCAGUGGCGGGAAAUAAUCAAGCCAGUGCUCUGCUUCAGAAAACUUCACUAUGUCGUCAUCAGAGAGGCCAAGGGAUUUCAUAAUGUCCCACUGGUACUUAGAAGAUCCUGCCAACAGAGGAUUGAGCAUCA
B11: 57396971_57397091_122_5pUTR_ENSMUSG00000021938_ENSMUST00000022507|mouse|control|control (ssRNA)
RNA: GGGAGUUCUACAGUCCGACGAUCGCUUCAGGUUUCCUCUUAACAUCAUCUUAGCAAGUUCGCUUGGGAUGCUGGAUGAGGCCUAGACGUCAAGGUACACACGUCUCCACAUGUAUCUAUGGAAACGAAGCAAGGAAAGCCAGGCAACAGAGGAUUGAGCAUCA
B12: 79664557_79664677_4134_CDS_ENSG00000146247_ENST00000275034|human|control|control (ssRNA)
RNA: GGGAGUUCUACAGUCCGACGAUCACGGAAAGGCUCUGAAUCUUCACAUUGAAAUAUGAGAUUUAACAAUUCUUCACACUGUUUCUUCCAUGCUUGAAUAUCGUAAGACUGGGCUCUAUUACGUAAUCUUCUUCUAGGCUGAUGCAACAGAGGAUUGAGCAUCA
B13: chr2:113333244:113333245:+_ENSG00000125630_ENST00000417433|hu_hu|FALSE|FALSE (ssRNA)
RNA: GGGAGUUCUACAGUCCGACGAUCAACAUCAAGUUAAACAACAUCCAGUUUCACUUUGAUGUUCAUAGCUGCCAGUUCAGCUACAAAAUACCGAAAAACAUAAGGCACAGAAACAGUAUCGAUAGUGUCACUGCGACUACACAGCAACAGAGGAUUGAGCAUCA
B14: chr5:128440902:128440903:+_ENSG00000066583_ENST00000173527|hu_mus|hu_hu_hu_mus_True|88_98 (ssRNA)
RNA: GGGAGUUCUACAGUCCGACGAUCUUGAACGGUGCUGCCAAGACCUUUAGGGUAUUGUUCCGUUAUGAUAACUGGAAUCCCUAAGAUCCGAGCUCCUUGCAACAGUCUCUGUCCCACACUAAUGAUGUCCCCAAAGUAUUUGAUCAACAGAGGAUUGAGCAUCA
B15: chr2:9725471:9725472:-_ENSG00000134308_ENST00000238081|hu_hu|FALSE|FALSE (ssRNA)
RNA: GGGAGUUCUACAGUCCGACGAUCUGCCGCAUCACAUUCUUCUCCUGCACUGUCUGAUGUCCAAAGUGUUAGGUUGUCUCUAAGCAACUGCAUGAUGAGGGUGCUGUCUUUGUAUGAGUCUUCAUUCAGUGUAUCAAGUUCAGCCAACAGAGGAUUGAGCAUCA
B16: 27821128_27827609_1759_CDS_ENSMUSG00000022263_ENSMUST00000090247|mouse|control|control (ssRNA)
RNA: GGGAGUUCUACAGUCCGACGAUCGCCCUGGUGAUGAUGAAUGGCGUCUUCCAGGUCCUGCAGCUCCGAGGGAAGGUCUACUUCACCACAGGCCUUACACCACGAGUCCACGUUGCUCAUGUACUUCUCAGCCUUCUGGUGAAACAACAGAGGAUUGAGCAUCA

The test concerns the target T1, UNK ZnF1-3. Put plainly: nsRBNS (natural sequence RNA bind-n-seq); RBNS binding buffer (assumed for nsRBNS): 25 mM Tris pH 7.5, 150 mM KCl, 3 mM MgCl2, 0.01% Triton X-100, 500 ug/ml BSA, 20 U/ml SUPERase-In, 4 C; UNK is unkempt and MSI1 is Musashi-1; names of the RNAs are library labels; protein concentration not given here; high values mean tight binding.
Regarding B1, the binding signal worked out at 1.07 enrichment R.

In turn, B2 displayed a binding signal of 0.899 enrichment R.

As to B3, the binding signal was 0.907 enrichment R.

The molecule B4 displayed a binding signal of 3.69 enrichment R.

In turn, B5 came in with a binding signal of 7.31 enrichment R.

Regarding B6, the binding signal was 3.38 enrichment R.

In turn, B7 came in with a binding signal of 5.2 enrichment R.

For the molecule B8, the binding signal came out at 3.35 enrichment R.

Regarding B9, the binding signal turned out to be 6.3 enrichment R.

Take B10: the binding signal turned out to be 1.21 enrichment R.

B11 yielded a binding signal of 0.72 enrichment R.

B12 gave a binding signal of 1.11 enrichment R.

On to B13, for which the binding signal amounted to 0.877 enrichment R.

As to B14, the binding signal is 0.627 enrichment R.

Regarding B15, the binding signal is 0.929 enrichment R.

Regarding B16, the binding signal is 0.482 enrichment R.
